Results: ChEMBL document CHEMBL4513216, “Probing the Open Global Health Chemical Diversity Library for Multistage-Active Starting Points for Next-Generation Antimalarials” (ACS Infect Dis, 2020)
About 8,600 (12%) of roughly 69,000 compounds showed an effect of 50% or more. What follows is part of a selection rich in strong results, with near analogues and random picks from the rest.

System: Plasmodium berghei
Assay: Screen against P. berghei liver stage (PbLuc), transformed with Luciferase, at 10uM
Type: functional, HepG2
Conditions: tested at 10 uM

Compound | INHIBITION [%]
CSc1nccc(N2CCCC(c3nccn3C(C)C)C2)n1 (centres undefined) | 27.6
Cc1ccc(NCc2cncc3c2CCN(Cc2ccccn2)C3)nn1 | -30.7
Cc1nc(C)c(Cc2nc(C3CC3)n[nH]2)c(=O)[nH]1 | 29
CNS(=O)(=O)CC(=O)N(Cc1ccsc1)c1ccccc1 | -2.69
CC(C)NC(=O)N1CCc2ncnc(-c3ccncc3)c2CC1 | -7.24
CC(=O)N1C[C@@H](c2ccsc2)[C@@H]2CN(Cc3ccccc3)CC[C@@H]21 | 16.9
CC(NCc1cnc(C2CCC2)s1)c1ccccc1-n1cccn1 (centres undefined) | 11.9
CC(C)c1cc(C(=O)N2CCN(Cc3ccc(C#N)cc3)CC2)n[nH]1 | 82.5
COCCCn1ccc(NC(=O)NCc2cccc(N(C)C)c2)n1 | 21.5
CC(C)c1nnsc1CNC(=O)C1CCN(C(=O)C2CC2)CC1 | 14.9
Cc1noc(C(C)N2CCN(CCC(=O)N3CCCCC3)CC2)n1 (centres undefined) | 17.4
CCN(CC(=O)NC)C(=O)Cc1csc(C(C)C)n1 | 62.4
Cc1cnc(N)c(C(=O)C2CCN(C(=O)C3CCC3)CC2)c1 | 13.5
CCS(=O)(=O)N1C[C@@H]2CN(Cc3ccco3)CCO[C@@H]2C1 | -39.2
CC(C)CC(=O)N1CC(=O)c2sc(Nc3ccc(F)cc3)nc2C1 | 51.5
Cc1cc(=O)[nH]cc1C(=O)N1Cc2ccccc2N(C)CC1C (centres undefined) | 52.6
Cc1cnn(CC2CCCN2C(=O)c2ccccc2-n2cnnn2)c1 (centres undefined) | -33.9
CCC(C(=O)NC1(COC)CCCC1)n1cccn1 (centres undefined) | 8.08
O=C(NCc1cc[nH]n1)NCC(c1ccccc1)N1CCOCC1 (centres undefined) | 15.8
COc1ccc(CNCc2ccnc(N3CCOCC3)c2)c(OC)c1 | 29.6
CN1CC2(CCN(CCOCCO)CC2)CC(c2ccccc2)C1=O (centres undefined) | 73.4
COc1ccc(CN2CC[C@@]3(C2)[C@H](O)CN(C)S3(=O)=O)cc1F | 20.7
O=C(c1cc(-c2cccnc2)[nH]n1)N1CCCC(Cc2ccccn2)C1 (centres undefined) | -12.76
Cc1nc(C)n(CC2CCCCN2Cc2nc(-c3ccco3)no2)n1 (centres undefined) | -12.915
COCc1ccccc1NCc1csc(NC(C)=O)n1 | 89
CCO[C@@H]1C[C@H]2CN(S(=O)(=O)c3cccs3)CCN2C1 | 57.1
CCn1cnnc1CCNC(=O)c1ccc(Br)cc1F | 25.5

Compound | INHIBITION [%]
O=C(CSCc1ccncc1)NCc1csc(Br)c1 | 43.2
O=S(=O)(c1ccc(-c2cnco2)cc1)N1CCCC2(CCNCC2)CC1 | 52.7
O=C([C@H]1CCCO1)N1CCc2ncc(CN3CCOCC3)n2CC1 | 22.9
CS(=O)(=O)c1cc(Cl)cnc1C1CCN(C(=O)C2CC2)CC1 | 15.49
CC(=O)NCC(=O)NCC1Cn2nnc(-c3cccc(F)c3)c2CO1 (centres undefined) | 27.6
O=C(Cc1cccnc1)NCCS(=O)(=O)c1ccccc1F | 33.7
O=C(CCn1ncc2c(Cl)cccc21)NCCCO | 49.9
COc1cccc2sc(N(C)CC(=O)NCc3nc(C)no3)nc12 | -14.9
COCCc1noc(CN2C(=O)OC[C@@H]2C(C)C)n1 | 55.9
CC(=O)Nc1sc2c(c1C(=O)O)CCc1ccccc1-2 | 11.1
O[C@H]1CN(Cc2ccnc(N3CCCC3)n2)CC[C@@]12CCCO2 | -14.2
CC(CCNC(=O)N1CCC1)N(C)C(=O)OC(C)(C)C (centres undefined) | 8.18
Cc1n[nH]c(C2CN(C(=O)Cn3ccccc3=O)CCO2)n1 (centres undefined) | 34.5
OC(COc1ccc(F)cc1)CN1CCC(c2ccn[nH]2)CC1 (centres undefined) | 37.9
OC[C@@H]1CCCN1c1ccc(-c2nc(CCc3ccccc3)no2)cn1 | 43.9
CC(Cc1ccco1)NC(=O)Nc1cnn(CC(N)=O)c1 (centres undefined) | 0.0932
O=C(NCc1nnc2n1C(C(=O)NC1CC1)CC2)c1ccc(Cl)cc1Cl (centres undefined) | 44.9
Fc1cccc(NCc2ncc[nH]2)c1 | 10.3
Cc1cc(C2CCCN2C(=O)c2csc(-c3cnn(C)c3)n2)on1 (centres undefined) | -1.445
Cc1nc(CN(C)CC2CCCN(CCc3ccc(Cl)cc3)C2)no1 (centres undefined) | 40.8
CN(C)c1ccc(CN(CC2CCCO2)C(=O)c2csnn2)cc1 (centres undefined) | 11.8
C1=C(CNC2CCc3ncnn3C2)COc2ccccc21 (centres undefined) | 61.6
CC(=O)N1N=C(COc2ccc(Cl)cc2)OC1c1ccccc1 (centres undefined) | 68.9
c1nc(N2CCOC(Cn3cncn3)C2)c2sccc2n1 (centres undefined) | 49.4
Cc1cc(C(=O)NCC(c2ccccc2Cl)N2CCOCC2)on1 (centres undefined) | 1.7
COc1ccccc1-c1ccc(NCc2cn3c(n2)SCC3)nn1 | 9
Cc1ccsc1CN(C)Cn1nccc1-c1cccnc1 | 5.79
